Results as given in PubChem BioAssay.
Values without a mark were called inactive. Active and inactive are the calls of the source. Unless noted, no stated cut-off is given here; in the data, active means inhibition above about 25%; inactive means the rest.

Target: Nuclear receptor coactivator 1 (Homo sapiens) (UniProt Q15788)
Test: NCOA1 GAL4-fusion reporter inhibition – cell-based, luminescence, quadruplicate, confirmation (AID 588820;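 active means mean inhibition above 46.68%, the untreated control wells mean plus 3 SD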;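 further: 0% = DMSO wells and 100% = gossypol 36 µM treated wells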)
Details: HEK293 GAL4-SRC1 luciferase reporter, at 3.6 µM, active compounds read high

Nuclear receptor coactivator 1 (Homo sapiens), sequence (Q15788 whole entry, looked up, the tested form may be a part): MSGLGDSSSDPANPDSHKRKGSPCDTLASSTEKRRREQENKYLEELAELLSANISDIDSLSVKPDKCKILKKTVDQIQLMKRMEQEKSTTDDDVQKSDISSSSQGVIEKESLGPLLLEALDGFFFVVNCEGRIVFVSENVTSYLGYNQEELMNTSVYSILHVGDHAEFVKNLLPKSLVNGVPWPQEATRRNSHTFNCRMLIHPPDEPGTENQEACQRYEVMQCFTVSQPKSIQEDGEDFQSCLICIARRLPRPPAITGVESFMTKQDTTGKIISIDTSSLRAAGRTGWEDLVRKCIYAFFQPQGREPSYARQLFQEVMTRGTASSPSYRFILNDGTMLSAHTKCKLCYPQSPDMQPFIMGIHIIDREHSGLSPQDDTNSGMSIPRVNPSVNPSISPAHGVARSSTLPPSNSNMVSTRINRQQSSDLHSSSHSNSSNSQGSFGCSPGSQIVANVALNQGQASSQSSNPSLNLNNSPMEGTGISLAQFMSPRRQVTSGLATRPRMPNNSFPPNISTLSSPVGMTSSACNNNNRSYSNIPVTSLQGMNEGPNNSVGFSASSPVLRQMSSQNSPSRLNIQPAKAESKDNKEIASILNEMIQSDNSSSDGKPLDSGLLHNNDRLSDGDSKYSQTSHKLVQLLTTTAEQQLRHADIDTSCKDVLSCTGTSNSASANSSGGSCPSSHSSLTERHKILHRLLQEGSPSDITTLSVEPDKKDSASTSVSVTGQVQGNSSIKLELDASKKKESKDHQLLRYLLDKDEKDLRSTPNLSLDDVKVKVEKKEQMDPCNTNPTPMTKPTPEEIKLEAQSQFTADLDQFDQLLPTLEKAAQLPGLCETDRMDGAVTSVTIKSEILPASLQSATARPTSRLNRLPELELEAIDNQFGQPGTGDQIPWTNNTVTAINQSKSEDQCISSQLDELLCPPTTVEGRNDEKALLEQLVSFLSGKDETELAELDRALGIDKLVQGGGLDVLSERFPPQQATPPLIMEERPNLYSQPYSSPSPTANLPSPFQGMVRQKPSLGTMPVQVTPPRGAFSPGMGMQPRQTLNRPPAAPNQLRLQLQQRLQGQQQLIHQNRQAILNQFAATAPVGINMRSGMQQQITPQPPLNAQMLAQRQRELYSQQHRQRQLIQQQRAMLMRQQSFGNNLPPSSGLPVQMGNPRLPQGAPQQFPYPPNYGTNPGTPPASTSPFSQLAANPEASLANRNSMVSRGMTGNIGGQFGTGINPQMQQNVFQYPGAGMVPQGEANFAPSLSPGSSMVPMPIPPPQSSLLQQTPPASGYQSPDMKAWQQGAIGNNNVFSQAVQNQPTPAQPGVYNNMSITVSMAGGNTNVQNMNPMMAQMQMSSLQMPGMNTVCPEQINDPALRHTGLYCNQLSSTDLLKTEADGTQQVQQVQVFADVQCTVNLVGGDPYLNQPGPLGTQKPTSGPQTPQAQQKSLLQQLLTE

Question: Which inhibition does the source give for `COc1ccc(Cl)cc1NC(=O)Nc1ccccc1C(N)=O` here?
Answer: 9.1%

Question: Which inhibition does the source give for `Cc1ccc(S(=O)(=O)c2nc(-c3ccccc3Cl)oc2NCCCN2CCOCC2)cc1` here?
Answer: -13.7%

Question: With `COc1ccc2cc3cc(C(=O)NCCc4ccc(OC)c(OC)c4)oc3nc2c1` as the compound, how does the inhibition read?
Answer: -32.9%

Question: Which inhibition does the source give for `COc1cccc(CNC(=O)C2CCCN(S(C)(=O)=O)C2)c1` (stereo not given) here?
Answer: -0.5%

Question: For `Cn1c(O)c(N=NC(=N)N)c2ccccc21`, which inhibition is on record?
Answer: 5.65%

Question: Which inhibition does the source give for `COc1ccc(NC(=O)/C(C#N)=C\c2cc(C)n(-c3ccc4c(c3)OCO4)c2C)cc1` here?
Answer: -34.8%

Question: Which inhibition does the source give for `CN1C(=O)C(O)(C2CCCCCC2=O)c2ccccc21` (stereo not given) here?
Answer: -7.54%

Question: For `COc1ccc(C(=O)N2CCN(c3ccc(NC(=O)c4cccs4)cc3)CC2)cc1`, which inhibition is on record?
Answer: 2.7%

Question: With `CCOC(=O)C(=O)NNc1ccc(F)cc1` as the compound, how does the inhibition read?
Answer: -25.9%

Question: With `COC(=O)c1ccc2c(c1)NC(=O)c1ccccc1S2` as the compound, how does the inhibition read?
Answer: -8.66%

Question: Which inhibition does the source give for `COc1ccccc1NC(=O)Cn1c(C)cc(=O)c2cccc(OC)c21` here?
Answer: -24.2%

Question: For `COc1ccc(NC(=O)NNC(=O)COc2ccc3ccccc3c2)cc1OC`, which inhibition is on record?
Answer: 14%

Question: Which inhibition does the source give for `O=C(COC(=O)COc1ccccc1)NCCc1ccccc1` here?
Answer: -16.7%

Question: For `COc1ccccc1CNC(=O)C1CCCN(S(=O)(=O)c2cccc3nsnc23)C1` (stereo not given), which inhibition is on record?
Answer: -23.4%

Question: Which inhibition does the source give for `Cc1c(O)ccc(/C(Cc2ccc3ccccc3n2)=N\N)c1O` here?
Answer: -105%

Question: With `COc1ccc2sc3c(=O)[nH]c4ccccc4c3c2c1` as the compound, how does the inhibition read?
Answer: 55% (active)

Question: For `Cc1ccoc1C(=O)NCCNC(=O)c1occc1C`, which inhibition is on record?
Answer: -20.6%

Question: For `CC(C)(C)c1ccc(OCCC(=O)NNC(=O)c2ccncc2)cc1`, which inhibition is on record?
Answer: -13.7%

Question: With `CC(C)(C)c1cc(C(=O)C[n+]2ccc(C(=O)NCCCO)cc2)cc(C(C)(C)C)c1O` as the compound, how does the inhibition read?
Answer: -6.91%

Question: With `CCN(C(=O)C(C)OC(=O)CCCNC(=O)c1ccc(Cl)cc1)c1ccccc1` (stereo not given) as the compound, how does the inhibition read?
Answer: -2.16%

Question: With `CCOc1ccc(CCNC(=O)CSCc2ccc(C)cc2)cc1OCC` as the compound, how does the inhibition read?
Answer: -18.5%

Question: With `COc1cc(C(=O)NCCOc2cc(C)ccc2C(C)C)cc(OC)c1OC` as the compound, how does the inhibition read?
Answer: -14.4%

Question: For `CCOCCOC(=O)c1[nH]c2c(c1C)C(=O)CC(c1cc(OC)c(OC)c(OC)c1)C2` (stereo not given), which inhibition is on record?
Answer: -15.9%

Question: With `C=CCn1c(SCC(=O)Nc2ccccc2F)nc2ccccc2c1=O` as the compound, how does the inhibition read?
Answer: 2.78%

Question: Which inhibition does the source give for `COc1ccc(S(=O)(=O)N(C)c2ccc(C(=O)NCc3ccco3)cc2)cc1OC` here?
Answer: -12.2%

Question: With `Cc1ccccc1COc1cccc(/C=N/NC(=O)c2nnn(-c3nonc3N)c2C)c1` as the compound, how does the inhibition read?
Answer: 7.5%

Question: With `COc1cc2cc[n+](Cc3ccc([N+](=O)[O-])cc3)cc2cc1OC` as the compound, how does the inhibition read?
Answer: -2.4%

Question: For `COc1ccc(Cl)cc1NC(=O)CN(C)C(=O)c1ccc(COc2ccccc2)cc1`, which inhibition is on record?
Answer: -31.4%

Question: For `COc1ccc(N2CCN(C(=O)c3ccc(CS(=O)c4cccc(C)c4)o3)CC2)cc1` (stereo not given), which inhibition is on record?
Answer: -16.2%

Question: Which inhibition does the source give for `Cc1ccc(S(=O)(=O)NNC2=NS(=O)(=O)c3ccccc32)c(C)c1` here?
Answer: -17.6%

Question: With `COc1ccc(-c2cc(=O)oc3c(C)c(O)c(CN(C)C)cc23)cc1` as the compound, how does the inhibition read?
Answer: 17.5%

Question: Which inhibition does the source give for `CC(C)C(=O)N1CCN(c2ccc(NC(=O)c3ccc4c(c3)OCCO4)cc2Cl)CC1` here?
Answer: -52.5%

Question: With `C=CCn1c(Oc2ccccc2F)nc2c1c(=O)n(C)c(=O)n2C` as the compound, how does the inhibition read?
Answer: 46.6%

Question: Which inhibition does the source give for `CCc1ccc(NC(=O)C2CCN(S(=O)(=O)c3ccc4c(c3)CC(C)N4C(C)=O)CC2)cc1` (stereo not given) here?
Answer: -7.12%

Question: With `Nc1ccn(C2OC(CO)C(O)C2O)c(=O)n1` (stereo not given) as the compound, how does the inhibition read?
Answer: 24.8%

Question: For `COc1ccc(-c2csc(NC(=O)c3ccccc3NS(=O)(=O)c3ccc(C)cc3)n2)cc1`, which inhibition is on record?
Answer: 19.3%

Question: With `COc1cc2c(cc1OC)CN(C(=O)c1cc(S(=O)(=O)N3CCOCC3)ccc1C)CC2` as the compound, how does the inhibition read?
Answer: 1.45%

Question: With `CC1=C(C(=O)OCc2ccccc2)C(c2ccsc2)C(C#N)=C(N)O1` (stereo not given) as the compound, how does the inhibition read?
Answer: -1.74%

Question: For `COc1ccc(Cc2nnc(SCC(=O)Nc3ccc(C)c(Cl)c3)[nH]c2=O)cc1`, which inhibition is on record?
Answer: 6.82%

Question: With `CCc1ccc(CNC(=O)C2CCCN(S(=O)(=O)N(CC)c3ccccc3)C2)cc1` (stereo not given) as the compound, how does the inhibition read?
Answer: -39.2%

Tested on: not listed separately
Test: repression of VP16-driven luciferase reporter – cell-based, luminescence, high throughput, counter-screen for SRC1 inhibitor project (AID 588824)
Details: cell-based VP16 transactivation luciferase luminescence; at 3.6 µM; active compounds read high

Question: For `COc1ccc(Cl)cc1NC(=O)Nc1ccccc1C(N)=O`, which inhibition is on record?
Answer: 17.7%

Question: Which inhibition does the source give for `Cc1ccc(S(=O)(=O)c2nc(-c3ccccc3Cl)oc2NCCCN2CCOCC2)cc1` here?
Answer: -5.68%

Question: With `COc1ccc2cc3cc(C(=O)NCCc4ccc(OC)c(OC)c4)oc3nc2c1` as the compound, how does the inhibition read?
Answer: 42.2% (active)

Question: Which inhibition does the source give for `COc1cccc(CNC(=O)C2CCCN(S(C)(=O)=O)C2)c1` (stereo not given) here?
Answer: 8.47%

Question: For `Cn1c(O)c(N=NC(=N)N)c2ccccc21`, which inhibition is on record?
Answer: 11.6%

Question: For `COc1ccc(NC(=O)/C(C#N)=C\c2cc(C)n(-c3ccc4c(c3)OCO4)c2C)cc1`, which inhibition is on record?
Answer: 30.7% (active)

Question: With `CN1C(=O)C(O)(C2CCCCCC2=O)c2ccccc21` (stereo not given) as the compound, how does the inhibition read?
Answer: -0.98%

Question: For `COc1ccc(C(=O)N2CCN(c3ccc(NC(=O)c4cccs4)cc3)CC2)cc1`, which inhibition is on record?
Answer: -1.25%

Question: Which inhibition does the source give for `CCOC(=O)C(=O)NNc1ccc(F)cc1` here?
Answer: -4.08%

Question: For `COC(=O)c1ccc2c(c1)NC(=O)c1ccccc1S2`, which inhibition is on record?
Answer: -1.54%

Question: Which inhibition does the source give for `COc1ccccc1NC(=O)Cn1c(C)cc(=O)c2cccc(OC)c21` here?
Answer: 4.63%

Question: With `COc1ccc(NC(=O)NNC(=O)COc2ccc3ccccc3c2)cc1OC` as the compound, how does the inhibition read?
Answer: 8.08%

Question: With `O=C(COC(=O)COc1ccccc1)NCCc1ccccc1` as the compound, how does the inhibition read?
Answer: -1.43%

Question: With `COc1ccccc1CNC(=O)C1CCCN(S(=O)(=O)c2cccc3nsnc23)C1` (stereo not given) as the compound, how does the inhibition read?
Answer: -0.08%

Question: Which inhibition does the source give for `Cc1c(O)ccc(/C(Cc2ccc3ccccc3n2)=N\N)c1O` here?
Answer: -61.3%

Question: Which inhibition does the source give for `COc1ccc2sc3c(=O)[nH]c4ccccc4c3c2c1` here?
Answer: 41.4% (active)

Question: For `Cc1ccoc1C(=O)NCCNC(=O)c1occc1C`, which inhibition is on record?
Answer: -15.1%

Question: For `CC(C)(C)c1ccc(OCCC(=O)NNC(=O)c2ccncc2)cc1`, which inhibition is on record?
Answer: -5.17%

Question: For `CC(C)(C)c1cc(C(=O)C[n+]2ccc(C(=O)NCCCO)cc2)cc(C(C)(C)C)c1O`, which inhibition is on record?
Answer: -12.9%

Question: For `CCN(C(=O)C(C)OC(=O)CCCNC(=O)c1ccc(Cl)cc1)c1ccccc1` (stereo not given), which inhibition is on record?
Answer: -2.69%

Question: With `CCOc1ccc(CCNC(=O)CSCc2ccc(C)cc2)cc1OCC` as the compound, how does the inhibition read?
Answer: -1.5%

Question: With `COc1cc(C(=O)NCCOc2cc(C)ccc2C(C)C)cc(OC)c1OC` as the compound, how does the inhibition read?
Answer: 23.8%

Question: With `CCOCCOC(=O)c1[nH]c2c(c1C)C(=O)CC(c1cc(OC)c(OC)c(OC)c1)C2` (stereo not given) as the compound, how does the inhibition read?
Answer: 13.5%

Question: With `C=CCn1c(SCC(=O)Nc2ccccc2F)nc2ccccc2c1=O` as the compound, how does the inhibition read?
Answer: -1.24%

Question: With `COc1ccc(S(=O)(=O)N(C)c2ccc(C(=O)NCc3ccco3)cc2)cc1OC` as the compound, how does the inhibition read?
Answer: -0.34%

Question: For `Cc1ccccc1COc1cccc(/C=N/NC(=O)c2nnn(-c3nonc3N)c2C)c1`, which inhibition is on record?
Answer: 18.5%

Question: Which inhibition does the source give for `COc1cc2cc[n+](Cc3ccc([N+](=O)[O-])cc3)cc2cc1OC` here?
Answer: -3.17%

Question: With `COc1ccc(Cl)cc1NC(=O)CN(C)C(=O)c1ccc(COc2ccccc2)cc1` as the compound, how does the inhibition read?
Answer: -12.9%

Question: For `COc1ccc(N2CCN(C(=O)c3ccc(CS(=O)c4cccc(C)c4)o3)CC2)cc1` (stereo not given), which inhibition is on record?
Answer: -2.71%

Question: With `Cc1ccc(S(=O)(=O)NNC2=NS(=O)(=O)c3ccccc32)c(C)c1` as the compound, how does the inhibition read?
Answer: -7.56%

Question: Which inhibition does the source give for `COc1ccc(-c2cc(=O)oc3c(C)c(O)c(CN(C)C)cc23)cc1` here?
Answer: 18.4%

Question: For `CC(C)C(=O)N1CCN(c2ccc(NC(=O)c3ccc4c(c3)OCCO4)cc2Cl)CC1`, which inhibition is on record?
Answer: -6.57%

Question: Which inhibition does the source give for `C=CCn1c(Oc2ccccc2F)nc2c1c(=O)n(C)c(=O)n2C` here?
Answer: 23.6%

Question: With `CCc1ccc(NC(=O)C2CCN(S(=O)(=O)c3ccc4c(c3)CC(C)N4C(C)=O)CC2)cc1` (stereo not given) as the compound, how does the inhibition read?
Answer: 12.7%

Question: With `Nc1ccn(C2OC(CO)C(O)C2O)c(=O)n1` (stereo not given) as the compound, how does the inhibition read?
Answer: 20.1%

Question: Which inhibition does the source give for `COc1ccc(-c2csc(NC(=O)c3ccccc3NS(=O)(=O)c3ccc(C)cc3)n2)cc1` here?
Answer: 30.8% (active)

Question: With `COc1cc2c(cc1OC)CN(C(=O)c1cc(S(=O)(=O)N3CCOCC3)ccc1C)CC2` as the compound, how does the inhibition read?
Answer: 7.41%

Question: Which inhibition does the source give for `CC1=C(C(=O)OCc2ccccc2)C(c2ccsc2)C(C#N)=C(N)O1` (stereo not given) here?
Answer: 3.63%

Question: For `COc1ccc(Cc2nnc(SCC(=O)Nc3ccc(C)c(Cl)c3)[nH]c2=O)cc1`, which inhibition is on record?
Answer: 7.22%

Question: With `CCc1ccc(CNC(=O)C2CCCN(S(=O)(=O)N(CC)c3ccccc3)C2)cc1` (stereo not given) as the compound, how does the inhibition read?
Answer: -3.99%
